Measured values taken from the supplement of paper PMC10849652.
Of roughly 8,800 targets only a part is listed; those with a hit were picked by preference. About 0.5% of all pairs of compound and target were hits.

What was measured:
Assay in all cases: log2 fold change, soluble protein after heating vs DMSO (PISA); higher = thermal stabilisation; K562 lysate, 10 uM; active = over 0.2 and 3.5 SD of the protein, either way, in both replicates (recomputed)
ibrutinib = compound: C=CC(=O)N1CCC[C@@H](n2nc(-c3ccc(Oc4ccccc4)cc3)c3c(N)ncnc32)C1 [ibrutinib]
Method in brief: (§1)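 Following dounce homogenisation of K562 pellets in PBS pH 7.4 with 1 mM MgCl2, crude extract at 1 mg/mL protein was incubated for 30 min with 10 μM compound. Aliquots were then heated for 3 min over 48°C-58°C and pooled, NP-40 was added to 0.5% at 4°C, and soluble protein was recovered as the supernatant at 21,000xg for 90 min. Channel-sum-equalised TMTpro 16plex LC-MS/MS quantified this protein. Each value, from duplicates, is a log-two fold change in thermal stability relative to solvent controls.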

[1] = compound: CC(=O)c1cnc2ccc(-c3cc(Cl)c(O)c(Cl)c3)nc2c1N[C@H]1CC[C@H](CN(C)C)CC1
Method in brief: as §1

ralimetinib = compound: CC(C)(C)Cn1c(N)nc2ccc(-c3[nH]c(C(C)(C)C)nc3-c3ccc(F)cc3)nc21 [ralimetinib]
Method in brief: as §1

[2] = compound: CC(C)(O)CC(=O)NCCn1ccc2ncnc(Nc3ccc(Oc4cccc(C(F)(F)F)c4)c(Cl)c3)c21
Method in brief: as §1

[3] = compound: CC(C)C1=C2N=C(C=C(N2N=C1)NCC3=CC=CC=C3)NCCCCCCN
Method in brief: as §1

[4] = compound: CC1=C(C(CC(=O)N1)C2=CC=C(C=C2)C(F)(F)F)C(=O)NC3=C(C=C4C(=C3)C=NN4)F
Method in brief: as §1

[5] = compound: CC1=C(C2=C(C=C1)C(=O)C3=CC=CC=C3N2CCCN)C
Method in brief: as §1

[6] = compound: CC1=C(C=C(C=C1)NC(=O)C2=CC(=CC=C2)C(C)(C)C#N)NC3=CC4=C(C=C3)N=CN(C4=O)C
Method in brief: as §1

[7] = compound: CC1=C(C=C(C=C1)NC(=O)C2=CC(=CC=C2)N(C)C)NC(=O)C3=CC=C(C=C3)O
Method in brief: as §1

[8] = compound: CC1=CC=C(C=C1)SC2=C3C=C(SC3=CN=C2)C(=O)N
Method in brief: as §1

Measured: log2 fold change

KLHL36 (UniProt Q8N4N3)
inactive: ibrutinib 0.002 | [1] -0.047 | ralimetinib 0.092 | [2] -0.028 | [3] 0.053 | [4] -0.008 | [5] -0.085 | [6] -0.005 | [7] -0.098 | [8] -0.003

KIF22 (UniProt Q14807)
inactive: ibrutinib 0.012 | [1] -0.02 | ralimetinib 0.006 | [2] -0.27 | [3] 0.028 | [4] 0.016 | [5] -0.142 | [6] 0.143 | [7] -0.027 | [8] -0.117

LUZP1 (UniProt Q86V48)
inactive: ibrutinib 0.002 | [1] -0.002 | ralimetinib 0.003 | [2] -0.012 | [3] 0.016 | [4] -0.006 | [5] 0.012 | [6] 0.011 | [7] -0.002 | [8] 0.017

MED8 isoform 2 (UniProt Q96G25)
Chain of UniProt Q96G25 (Q96G25 whole entry, looked up): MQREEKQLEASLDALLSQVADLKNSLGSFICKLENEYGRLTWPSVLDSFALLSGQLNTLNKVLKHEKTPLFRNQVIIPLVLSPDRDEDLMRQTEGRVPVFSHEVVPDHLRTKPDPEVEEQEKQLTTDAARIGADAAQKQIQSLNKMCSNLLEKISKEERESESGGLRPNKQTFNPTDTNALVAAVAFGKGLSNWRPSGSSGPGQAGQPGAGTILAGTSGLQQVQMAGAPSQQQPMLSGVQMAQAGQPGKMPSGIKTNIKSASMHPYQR
inactive: ibrutinib 0.109 | [1] 0.024 | ralimetinib 0.012 | [2] 0.036 | [3] 0.006 | [4] -0.03 | [5] -0.001 | [6] -0.005 | [7] -0.05 | [8] -0.058

MBOAT2 (UniProt Q6ZWT7)
inactive: ibrutinib -0.092 | [1] -0.039 | ralimetinib 0.137 | [2] 0.047 | [3] -0.047 | [4] 0.034 | [5] 0.031 | [6] 0.008 | [7] -0.117 | [8] 0.096

KPNA2 (UniProt P52292)
inactive: ibrutinib -0.044 | [1] -0.011 | ralimetinib -0.001 | [2] -0.023 | [3] 0.009 | [4] -0.01 | [5] -0.027 | [6] -0.032 | [7] 0.051 | [8] 0.041

MINK1 (UniProt Q8N4C8)
inactive: ibrutinib -0.003 | [1] 0.013 | ralimetinib 0.042 | [2] -0.051 | [3] 0.119 | [4] -0.144 | [5] -0.03 | [6] -0.008 | [7] 0.013 | [8] 0.021

MGST3 (UniProt O14880)
inactive: ibrutinib 0.06 | [1] -0.004 | ralimetinib 0.041 | [2] -0.046 | [3] -0.009 | [4] -0.004 | [5] -0.03 | [6] 0.042 | [7] 0.006 | [8] -0.025

KMT2A isoform 3 (UniProt Q03164)
Chain of UniProt Q03164 (Q03164 whole entry, looked up): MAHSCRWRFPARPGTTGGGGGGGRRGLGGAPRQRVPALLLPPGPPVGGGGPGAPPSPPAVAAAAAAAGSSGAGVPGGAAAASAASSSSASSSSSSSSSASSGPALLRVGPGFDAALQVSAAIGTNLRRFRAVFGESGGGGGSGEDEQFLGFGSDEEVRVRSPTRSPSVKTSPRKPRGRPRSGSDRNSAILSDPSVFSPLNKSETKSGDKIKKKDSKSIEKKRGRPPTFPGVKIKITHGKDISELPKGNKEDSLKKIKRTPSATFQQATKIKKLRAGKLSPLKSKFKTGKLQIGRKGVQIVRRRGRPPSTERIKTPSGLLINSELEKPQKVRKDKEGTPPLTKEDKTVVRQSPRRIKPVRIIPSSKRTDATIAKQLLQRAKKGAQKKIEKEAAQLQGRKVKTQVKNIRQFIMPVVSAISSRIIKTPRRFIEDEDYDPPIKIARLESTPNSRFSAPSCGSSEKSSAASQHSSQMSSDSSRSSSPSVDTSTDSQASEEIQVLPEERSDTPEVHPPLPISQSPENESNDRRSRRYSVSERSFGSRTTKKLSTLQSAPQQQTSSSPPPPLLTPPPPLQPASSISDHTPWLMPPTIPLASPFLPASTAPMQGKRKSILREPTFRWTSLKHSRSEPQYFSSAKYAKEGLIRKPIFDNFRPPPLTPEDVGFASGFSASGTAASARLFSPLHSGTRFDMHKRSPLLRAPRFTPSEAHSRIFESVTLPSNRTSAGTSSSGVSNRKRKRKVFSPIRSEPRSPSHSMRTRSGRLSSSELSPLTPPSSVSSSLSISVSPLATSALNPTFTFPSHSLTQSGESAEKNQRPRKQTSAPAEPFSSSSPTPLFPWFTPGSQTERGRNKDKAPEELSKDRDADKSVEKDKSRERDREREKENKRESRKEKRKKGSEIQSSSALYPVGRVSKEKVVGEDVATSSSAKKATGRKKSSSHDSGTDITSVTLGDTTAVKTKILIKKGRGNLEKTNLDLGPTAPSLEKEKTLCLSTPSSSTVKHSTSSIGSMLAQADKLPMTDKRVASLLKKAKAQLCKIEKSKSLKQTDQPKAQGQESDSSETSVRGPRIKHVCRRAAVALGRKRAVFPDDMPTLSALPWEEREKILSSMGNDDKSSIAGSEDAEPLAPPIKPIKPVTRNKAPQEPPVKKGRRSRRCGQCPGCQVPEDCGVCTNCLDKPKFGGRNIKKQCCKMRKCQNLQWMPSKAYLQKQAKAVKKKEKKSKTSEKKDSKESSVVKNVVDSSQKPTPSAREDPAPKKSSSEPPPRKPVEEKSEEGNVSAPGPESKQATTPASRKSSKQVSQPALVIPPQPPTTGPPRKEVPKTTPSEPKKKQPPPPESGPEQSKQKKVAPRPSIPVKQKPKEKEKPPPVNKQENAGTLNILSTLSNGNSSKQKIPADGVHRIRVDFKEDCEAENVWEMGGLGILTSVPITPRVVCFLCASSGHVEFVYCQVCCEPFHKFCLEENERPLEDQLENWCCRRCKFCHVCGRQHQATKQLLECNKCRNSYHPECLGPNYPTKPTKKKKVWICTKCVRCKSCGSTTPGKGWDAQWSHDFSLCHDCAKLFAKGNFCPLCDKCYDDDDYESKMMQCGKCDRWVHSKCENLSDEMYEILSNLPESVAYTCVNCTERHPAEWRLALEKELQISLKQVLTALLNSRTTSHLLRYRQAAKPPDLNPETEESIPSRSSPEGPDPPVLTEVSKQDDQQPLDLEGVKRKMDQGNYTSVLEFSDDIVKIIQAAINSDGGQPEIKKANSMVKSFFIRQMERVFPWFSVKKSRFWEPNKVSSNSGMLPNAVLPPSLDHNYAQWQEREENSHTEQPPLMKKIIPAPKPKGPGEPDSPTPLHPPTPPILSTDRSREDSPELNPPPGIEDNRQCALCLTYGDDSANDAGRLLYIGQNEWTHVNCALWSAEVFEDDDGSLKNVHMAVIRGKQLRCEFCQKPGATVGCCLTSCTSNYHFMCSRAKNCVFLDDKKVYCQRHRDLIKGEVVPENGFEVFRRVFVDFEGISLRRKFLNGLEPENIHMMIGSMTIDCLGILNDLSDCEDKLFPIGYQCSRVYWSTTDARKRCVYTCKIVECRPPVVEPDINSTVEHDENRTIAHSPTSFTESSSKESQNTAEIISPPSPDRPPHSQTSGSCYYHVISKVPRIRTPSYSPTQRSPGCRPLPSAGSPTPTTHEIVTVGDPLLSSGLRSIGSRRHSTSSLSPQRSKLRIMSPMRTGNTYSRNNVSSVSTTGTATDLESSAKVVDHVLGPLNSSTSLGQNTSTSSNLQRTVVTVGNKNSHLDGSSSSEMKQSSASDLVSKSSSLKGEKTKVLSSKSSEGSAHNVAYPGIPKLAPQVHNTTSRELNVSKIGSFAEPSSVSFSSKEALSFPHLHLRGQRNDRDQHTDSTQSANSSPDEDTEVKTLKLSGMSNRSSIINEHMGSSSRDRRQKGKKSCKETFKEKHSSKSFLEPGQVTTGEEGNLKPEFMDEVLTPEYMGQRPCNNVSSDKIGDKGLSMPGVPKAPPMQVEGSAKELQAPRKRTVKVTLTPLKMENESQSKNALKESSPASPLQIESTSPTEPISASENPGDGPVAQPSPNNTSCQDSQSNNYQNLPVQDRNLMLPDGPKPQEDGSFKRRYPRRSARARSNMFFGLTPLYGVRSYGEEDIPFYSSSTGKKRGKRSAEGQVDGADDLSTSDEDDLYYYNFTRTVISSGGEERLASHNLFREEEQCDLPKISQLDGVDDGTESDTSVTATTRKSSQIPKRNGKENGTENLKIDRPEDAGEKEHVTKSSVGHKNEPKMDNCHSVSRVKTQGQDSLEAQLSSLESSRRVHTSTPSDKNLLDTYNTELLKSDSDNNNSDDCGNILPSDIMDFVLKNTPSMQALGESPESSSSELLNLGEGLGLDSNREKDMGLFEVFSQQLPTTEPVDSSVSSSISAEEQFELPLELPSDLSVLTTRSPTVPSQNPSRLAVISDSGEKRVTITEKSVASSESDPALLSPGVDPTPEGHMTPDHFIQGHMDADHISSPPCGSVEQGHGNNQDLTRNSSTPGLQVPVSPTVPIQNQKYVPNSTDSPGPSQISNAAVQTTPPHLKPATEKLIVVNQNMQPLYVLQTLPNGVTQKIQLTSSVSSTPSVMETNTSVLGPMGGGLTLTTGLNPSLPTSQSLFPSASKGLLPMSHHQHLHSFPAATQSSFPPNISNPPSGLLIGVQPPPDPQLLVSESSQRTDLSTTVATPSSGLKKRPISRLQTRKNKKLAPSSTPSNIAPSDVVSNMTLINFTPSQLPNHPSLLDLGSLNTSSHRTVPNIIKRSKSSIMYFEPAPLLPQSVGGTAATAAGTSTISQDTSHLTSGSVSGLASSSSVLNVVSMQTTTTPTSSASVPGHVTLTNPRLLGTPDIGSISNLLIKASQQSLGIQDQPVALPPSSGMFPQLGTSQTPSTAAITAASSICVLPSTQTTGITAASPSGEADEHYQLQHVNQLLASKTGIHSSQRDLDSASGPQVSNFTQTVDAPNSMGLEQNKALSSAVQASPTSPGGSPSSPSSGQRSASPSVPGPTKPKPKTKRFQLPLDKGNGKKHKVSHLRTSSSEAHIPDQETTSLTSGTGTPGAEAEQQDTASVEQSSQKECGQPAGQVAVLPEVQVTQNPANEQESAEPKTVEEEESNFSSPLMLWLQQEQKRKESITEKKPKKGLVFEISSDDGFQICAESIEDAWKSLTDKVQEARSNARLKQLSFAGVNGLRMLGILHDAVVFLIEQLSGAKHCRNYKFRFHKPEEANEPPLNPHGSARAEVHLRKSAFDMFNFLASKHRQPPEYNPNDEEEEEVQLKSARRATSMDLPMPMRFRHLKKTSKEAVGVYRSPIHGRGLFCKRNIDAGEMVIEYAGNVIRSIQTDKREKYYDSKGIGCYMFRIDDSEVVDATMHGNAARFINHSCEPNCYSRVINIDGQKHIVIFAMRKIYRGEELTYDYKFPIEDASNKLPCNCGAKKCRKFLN
inactive: ibrutinib -0.054 | [1] 0.005 | ralimetinib -0.008 | [2] -0.117 | [3] 0.019 | [4] -0.114 | [5] -0.047 | [6] -0.046 | [7] 0.025 | [8] 0

LZTR1 (UniProt Q8N653)
inactive: ibrutinib -0.074 | [1] -0.441 | ralimetinib -0.023 | [2] 0.102 | [3] 0.009 | [4] 0.048 | [5] -0.014 | [6] -0.001 | [7] 0.113 | [8] 0.041

MON2 isoform 5 (UniProt Q7Z3U7)
inactive: ibrutinib -0.027 | [1] 0.001 | ralimetinib 0.017 | [2] -0.042 | [3] -0.02 | [4] 0.012 | [5] 0.002 | [6] 0.01 | [7] 0.025 | [8] 0

MAPK14 (UniProt Q16539)
active: ralimetinib 1.16 | [6] 0.88
inactive: ibrutinib 0.042 | [1] 0.238 | [2] -0.008 | [3] -0.06 | [4] -0.14 | [5] -0.026 | [7] 0.455 | [8] -0.007

MPI (UniProt P34949)
inactive: ibrutinib 0.029 | [1] 0.031 | ralimetinib -0.06 | [2] 0.009 | [3] -0.039 | [4] -0.004 | [5] -0.051 | [6] 0.055 | [7] -0.012 | [8] -0.013

MRPL19 (UniProt P49406)
inactive: ibrutinib 0.067 | [1] 0.027 | ralimetinib 0.034 | [2] -0.057 | [3] 0.029 | [4] -0.021 | [5] 0.01 | [6] -0.013 | [7] 0.023 | [8] -0.002

KLC1 isoform 6 (UniProt Q07866)
Chain of UniProt Q07866 (Q07866 whole entry, looked up): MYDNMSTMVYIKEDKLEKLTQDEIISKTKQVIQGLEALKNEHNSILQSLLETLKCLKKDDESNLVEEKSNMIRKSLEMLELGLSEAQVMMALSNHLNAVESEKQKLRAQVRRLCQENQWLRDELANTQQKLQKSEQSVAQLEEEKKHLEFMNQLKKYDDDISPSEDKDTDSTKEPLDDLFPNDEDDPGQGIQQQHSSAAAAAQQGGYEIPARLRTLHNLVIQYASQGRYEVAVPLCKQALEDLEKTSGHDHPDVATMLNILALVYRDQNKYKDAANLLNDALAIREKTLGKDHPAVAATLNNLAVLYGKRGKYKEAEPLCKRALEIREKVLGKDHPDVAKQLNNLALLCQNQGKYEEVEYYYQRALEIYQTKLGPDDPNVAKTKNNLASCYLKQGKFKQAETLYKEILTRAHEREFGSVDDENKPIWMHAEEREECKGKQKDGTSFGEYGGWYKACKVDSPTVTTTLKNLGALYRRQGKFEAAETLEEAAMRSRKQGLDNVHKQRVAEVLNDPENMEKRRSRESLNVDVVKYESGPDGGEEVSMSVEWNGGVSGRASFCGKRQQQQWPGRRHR
inactive: ibrutinib -0.022 | [1] -0.012 | ralimetinib 0.019 | [2] 0.005 | [3] 0.002 | [4] -0.01 | [5] 0.012 | [6] 0.028 | [7] -0.002 | [8] -0.017

LPIN1 isoform 7 (UniProt Q14693)
inactive: ibrutinib 0.02 | [1] 0.07 | ralimetinib 0.035 | [2] -0.025 | [3] -0.033 | [4] 0.066 | [5] 0.022 | [6] -0.016 | [7] 0.007 | [8] -0.009

KNL1 (UniProt Q8NG31)
inactive: ibrutinib 0.009 | [1] -0.014 | ralimetinib 0.012 | [2] -0.032 | [3] 0.013 | [4] 0.012 | [5] -0.022 | [6] 0 | [7] 0.004 | [8] 0.012

LBR (UniProt Q14739)
inactive: ibrutinib 0.034 | [1] -0.01 | ralimetinib 0.019 | [2] -0.121 | [3] -0.029 | [4] 0.018 | [5] 0.065 | [6] -0.089 | [7] -0.026 | [8] -0.036

MED25 isoform 3 (UniProt Q71SY5)
inactive: ibrutinib -0.034 | [1] 0.001 | ralimetinib -0.071 | [2] 0.045 | [3] -0.023 | [4] 0.038 | [5] -0.039 | [6] 0.035 | [7] 0.057 | [8] 0.025

MAP2K3 isoform 3 (UniProt P46734)
inactive: ibrutinib -0.041 | [1] 0.095 | ralimetinib 0.012 | [2] -0.008 | [3] -0.15 | [4] 0.019 | [5] -0.095 | [6] 0.021 | [7] 0.123 | [8] 0.114

MAP7D3 (UniProt Q8IWC1)
inactive: ibrutinib -0.073 | [1] 0.005 | ralimetinib 0.023 | [2] -0.019 | [3] -0.22 | [4] 0.035 | [5] 0.009 | [6] 0.046 | [7] 0.087 | [8] -0.039

MICB, A0A140T979
inactive: ibrutinib 0.074 | [1] 0.317 | ralimetinib -0.037 | [2] -0.101 | [3] -0.07 | [4] -0.11 | [5] -0.002 | [6] 0.016 | [7] 0.004 | [8] -0.068

KRIT1 (UniProt O00522)
inactive: ibrutinib 0.089 | [1] -0.047 | ralimetinib 0.001 | [2] -0.02 | [3] 0.045 | [4] -0.041 | [5] -0.075 | [6] 0.045 | [7] -0.011 | [8] -0.095

KSR1 (UniProt Q8IVT5)
inactive: ibrutinib 0.021 | [1] -0.103 | ralimetinib 0.054 | [2] 0.021 | [3] -0.025 | [4] -0.011 | [5] -0.032 | [6] 0.007 | [7] 0.019 | [8] -0.074

LLGL1 (UniProt Q15334)
inactive: ibrutinib 0.007 | [1] 0.091 | ralimetinib 0.071 | [2] 0.015 | [3] -0.141 | [4] 0.033 | [5] -0.058 | [6] 0.019 | [7] 0.174 | [8] -0.011

KRR1 (UniProt Q13601)
inactive: ibrutinib 0.037 | [1] 0.009 | ralimetinib 0.035 | [2] 0.042 | [3] -0.04 | [4] 0.041 | [5] -0.032 | [6] 0.144 | [7] 0.093 | [8] -0.027

LDAH isoform 2 (UniProt Q9H6V9)
Chain of UniProt Q9H6V9 (Q9H6V9 whole entry, looked up): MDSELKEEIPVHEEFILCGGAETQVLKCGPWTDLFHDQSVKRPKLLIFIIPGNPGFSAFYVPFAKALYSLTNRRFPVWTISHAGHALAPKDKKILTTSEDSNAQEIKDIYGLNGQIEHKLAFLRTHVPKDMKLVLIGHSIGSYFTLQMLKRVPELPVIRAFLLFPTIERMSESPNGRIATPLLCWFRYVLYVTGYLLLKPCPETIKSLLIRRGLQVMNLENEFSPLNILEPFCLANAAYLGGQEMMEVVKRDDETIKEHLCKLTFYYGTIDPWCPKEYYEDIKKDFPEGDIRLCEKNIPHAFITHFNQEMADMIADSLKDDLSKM
inactive: ibrutinib 0.015 | [1] 0.021 | ralimetinib 0.029 | [2] 0.097 | [3] -0.018 | [4] 0.006 | [5] 0.029 | [6] 0.007 | [7] 0 | [8] 0.014

KLHL12 isoform 2 (UniProt Q53G59)
inactive: ibrutinib 0.156 | [1] 0.067 | ralimetinib 0.123 | [2] -0.032 | [3] 0.073 | [4] 0.026 | [5] -0.041 | [6] -0.066 | [7] 0 | [8] 0.007

LRPPRC (UniProt P42704)
inactive: ibrutinib 0.006 | [1] 0.023 | ralimetinib 0.027 | [2] 0.019 | [3] 0.018 | [4] -0.011 | [5] 0.038 | [6] -0.009 | [7] 0.052 | [8] 0.016

METTL21A (UniProt Q8WXB1)
inactive: ibrutinib 0.006 | [1] -0.106 | ralimetinib 0.021 | [2] -0.032 | [3] 0 | [4] -0.019 | [5] -0.138 | [6] 0 | [7] 0.009 | [8] -0.032
